Screening data: PubChem, National Center for Advancing Translational Sciences (NCATS)
This is a sample that favours compounds with a hit; in the whole collection about 3.8% have one here.
ATXN2 expr inh – ATXN2 expression inhibition; hit rate 0.72% among 360,000; HEK-293 ATXN2-luciferase reporter, luminescence, 24 h; Potency, µM (titrated, usually from 57 µM), hits mostly inhibitors; further: nearly all actives have a fitted effect of over 55% in size
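qHTS (up to 57 uM final) was run with 24 h compound exposure of reporter cells at 37 °C. Each well was multiplexed: SteadyGlo luminescence measured ATXN2-luciferase expression after a fluorogenic Gly-Phe-AFC viability readout (25 uM final).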
HT1080-NT tox – kills 2HG-producing HT-1080-NT fibrosarcoma cells; hit rate 1.6% among 360,000; HT-1080-NT fibrosarcoma viability, CellTiter-Glo ATP luminescence, 48 h; AID 686970; Potency, µM (titrated, usually from 46.1 µM), actives largely listed as cytotoxic;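 further: NT is the 2HG producing partner of a matched IDH1 knockdown line; nearly all actives have a fitted effect of over 55% in size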
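750 cells/well, RPMI + 5% FBS; 2 h settle, compound pin-transfer, 48 h at 37 degrees C. CellTiter-Glo 10 min RT, luminescence. Normalized to DMSO and media-only wells.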
TGFb SMAD3 inh – blocks TGF-b signaling; Potency, µM (highest dose often 46.1 µM), actives largely listed as inhibitors; hit rate 1.2% among 410,000; HepG2 CAGA-GFP TGF-b/SMAD3 reporter, GFP fluorescence, 18 h; TGF-beta stimulated, 500 pg/mL final; further: nearly all actives have a fitted effect of over 65% in size
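HEPG2 CAGA-GFP reporter cells (1000/well, DMEM with 1% FBS) received compounds, then recombinant TGF-beta at 500 pg/mL final for 18 hours at 37 degrees C. Per-cell GFP summed per well was normalised to unstimulated and stimulated DMSO controls before curve fitting.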
HT1080 IDH1KD tx – kills HT-1080 cells with IDH1 knockdown | AID 686971 | Potency, µM (titrated, usually from 46.1 µM), most hits filed as cytotoxic | HT-1080 IDH1 knockdown viability, ATP luminescence, 48 h | hit rate 2% among 360,000
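CellTiter-Glo luminescence after 48 h compound exposure at 37 degrees C of IDH1-knockdown HT-1080 cells in 5% FBS RPMI. %Activity scaled between DMSO wells and cell-free media wells, with curves fitted and assigned curve classes.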
S2 tox – reduces viability in counter-screen for ATXN expression inhibitors; S2 cells (HEK-293 line with an ATXN2-luciferase reporter) viability, CellTiter-Fluor protease fluorescence, 24 h; Potency, µM (top dose mostly 56.7 µM), hits mostly cytotoxic; hit rate 0.49% among 400,000; further: nearly all actives have a fitted effect of over 40% in size
HepG2 tox-1 – HepG2 cytotoxicity, counter-screen for TGF-b inhibitors; hit rate 0.76% among 410,000; HepG2 CAGA-GFP viability, ATP luminescence, 18 h; Potency, µM (titrated, usually from 46.1 µM), actives largely listed as cytotoxic
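HepG2 CAGA-GFP cells (1000/well, DMEM with 1% FBS) received compound, then TGF-beta at 500 pg/mL final, and were incubated 18 hours at 37 degrees C. Viability was read by CellTiter-Glo luminescence. Media-only wells were set as complete cell-killing and DMSO as no toxicity.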
TGFb confirm – TGF-b pathway inhibition, cherry-pick retest; shares compounds with TGFb SMAD3 inh; HepG2 CAGA-GFP TGF-b reporter, GFP fluorescence, 18 h; cells stimulated with TGF-beta, 500 pg/mL; Potency, µM (top dose mostly 46.1 µM), usual class: inhibitors; hit rate 63% among 1,600; further: nearly all actives have a fitted effect of over 65% in size
HepG2 tox-2 – toxic to HepG2 cells in TGF-b counterscreen | shares compounds with TGFb SMAD3 inh | HepG2 CAGA-GFP viability, ATP luminescence, 18 h; cells stimulated with TGF-beta, 500 pg/mL | Potency, µM (highest dose often 46.1 µM), actives largely listed as inhibitors | hit rate 27% among 1,600 | AID 720535; further: nearly all actives have a fitted effect of over 70% in size
CCL64 TGFb inh – TGF-b inhibition, CCL64 orthogonal assay | shares compounds with TGFb SMAD3 inh | CCL64 CAGA-GFP reporter, TGF-b stimulated, GFP fluorescence, 18 h | Potency, µM (highest dose often 46.1 µM), usual class: inhibitors | hit rate 41% among 1,600 | AID 720536; further: nearly all actives have a fitted effect of over 65% in size
TGFb COP inh – blocks TGF-b signaling in HepG2 COP reporter. hit rate 3% among 1,600. HepG2 COP-GFP TGF-b reporter, GFP fluorescence, 18 h; cells stimulated by added recombinant TGF-beta. Potency, µM (top dose mostly 46.1 µM), actives largely listed as inhibitors. AID 720537. shares compounds with TGFb SMAD3 inh; further: nearly all actives have a fitted effect of over 70% in size
Hits are given with their value. The call rests on the fitted dose curve; in most records, active means well fitted curve in the direction sought with a large enough effect; inconclusive means small, poorly fitted or top-dose-only effect, or another doubt; inactive means no such curve, though single readings can be large; an effect the other way counts as inactive or inconclusive.

Screening COc1ccc(N(C(=O)CCl)C(C(=O)NCCc2ccccc2)c2cccs2)cc1Cl (configuration not stated) returned ATXN2 expr inh 1.78µM, HT1080-NT tox 18.4µM, TGFb SMAD3 inh 7.94µM, HT1080 IDH1KD tx 5.8µM, S2 tox 1.41µM, HepG2 tox-1 inactive, TGFb confirm 4.61µM, HepG2 tox-2 5.17µM, CCL64 TGFb inh 2.06µM and TGFb COP inh 20.6µM.
O=C(CCn1cccc1)NCc1ccccc1 was read as ATXN2 expr inh inactive, HT1080-NT tox inactive, TGFb SMAD3 inh inconclusive, HT1080 IDH1KD tx inactive, S2 tox inactive and HepG2 tox-1 inactive.
`C=C(C)COc1ccc(-c2[nH]ncc2-c2ccc(OC)cc2)c(O)c1` gave HT1080-NT tox inactive, TGFb SMAD3 inh 8.9µM, HT1080 IDH1KD tx inactive, S2 tox inconclusive, HepG2 tox-1 inactive, TGFb confirm inconclusive, HepG2 tox-2 inconclusive, CCL64 TGFb inh 23µM and TGFb COP inh inconclusive.
Screening N#Cc1c(NC(=O)c2ccc([N+](=O)[O-])o2)sc2c1CCC2 returned ATXN2 expr inh inconclusive, HT1080-NT tox inconclusive, TGFb SMAD3 inh inconclusive, HT1080 IDH1KD tx inconclusive, S2 tox inconclusive, HepG2 tox-1 inactive, TGFb confirm 12µM, HepG2 tox-2 9.2µM, CCL64 TGFb inh 15µM and TGFb COP inh inactive.
For OCCCn1c(CCCNc2nc(-c3cccc(Br)c3)cs2)nc2cc(Cl)c(N3CCCCC3)cc21 the results were ATXN2 expr inh inactive, HT1080-NT tox 18.4µM, TGFb SMAD3 inh 10µM, HT1080 IDH1KD tx inconclusive, S2 tox inconclusive, HepG2 tox-1 inactive, TGFb confirm 13µM, HepG2 tox-2 inactive, CCL64 TGFb inh inconclusive and TGFb COP inh inactive.
`O=C(NCC1CCC2(CCN(Cc3ccccc3O)CC2)O1)C1CCCO1` (configuration not stated) gave S2 tox inactive.
O=S(=O)(CC(CN1CCCCC1)N1CCCCC1)c1ccccc1 (configuration not stated) was read as HT1080-NT tox inconclusive, TGFb SMAD3 inh 10µM, HT1080 IDH1KD tx inconclusive, HepG2 tox-1 18µM, TGFb confirm 13µM, HepG2 tox-2 18µM, CCL64 TGFb inh 4.6µM and TGFb COP inh inconclusive.
`CCOC(=O)CN1C(C(=O)c2ccccc2)=C(OC(=O)c2ccccc2)c2ccccc2S1(=O)=O` gave ATXN2 expr inh inactive, TGFb SMAD3 inh inconclusive, S2 tox inconclusive and HepG2 tox-1 inactive.
Cc1cc(N(C)C)cc(C)c1C=O was read as TGFb SMAD3 inh inactive and HepG2 tox-1 inactive.
CCCC(=O)OCc1cnc(C)c2oc(=O)c(C(=O)Nc3ccccc3)cc12 was read as ATXN2 expr inh inactive, TGFb SMAD3 inh inactive, S2 tox inactive and HepG2 tox-1 inactive.
For CC(=O)Oc1ccc(N(C(C)=O)S(=O)(=O)c2cccs2)c2ccccc12 the results were ATXN2 expr inh 25.1µM, HT1080-NT tox inconclusive, TGFb SMAD3 inh 10µM, HT1080 IDH1KD tx 17.8µM, S2 tox inconclusive, HepG2 tox-1 inactive, TGFb confirm inconclusive, HepG2 tox-2 inactive, CCL64 TGFb inh inconclusive and TGFb COP inh inactive.
For CN(C)CCNC(=O)CN1C(=O)COc2ccc(S(=O)(=O)N3CCCC3)cc21 the results were ATXN2 expr inh inactive, TGFb SMAD3 inh inactive, S2 tox inactive and HepG2 tox-1 inactive.
CCOC(=O)c1cccc(NC(=O)C2COc3ccc(OC)cc3C2)c1 (configuration not stated) was read as ATXN2 expr inh inactive, TGFb SMAD3 inh inactive, S2 tox inactive and HepG2 tox-1 inactive.
Cc1cc(C)nc(S/C=C/C(=O)c2ccccc2F)n1 was read as ATXN2 expr inh inactive, HT1080-NT tox 3.66µM, TGFb SMAD3 inh 3.55µM, HT1080 IDH1KD tx 2.91µM, S2 tox inactive, HepG2 tox-1 inactive, TGFb confirm 1.84µM, HepG2 tox-2 20.6µM, CCL64 TGFb inh 6.51µM and TGFb COP inh inconclusive.
`CCN(C(=O)c1cc2c(C)nc3ccccc3c2o1)c1cc(Cl)ccc1OC` gave ATXN2 expr inh inconclusive, HT1080-NT tox inconclusive, TGFb SMAD3 inh 10µM, HT1080 IDH1KD tx inconclusive, S2 tox inactive, HepG2 tox-1 inactive, TGFb confirm inconclusive, HepG2 tox-2 inactive, CCL64 TGFb inh inconclusive and TGFb COP inh inactive.
O=C1C(F)=CC(COC(c2ccccc2)(c2ccccc2)c2ccccc2)OC1n1cc(F)c(=O)[nH]c1=O (configuration not stated) was read as ATXN2 expr inh 3.36µM, HT1080-NT tox inconclusive, TGFb SMAD3 inh 5.01µM, HT1080 IDH1KD tx 20.6µM, S2 tox 2.99µM, HepG2 tox-1 inactive, TGFb confirm 2.91µM, HepG2 tox-2 8.2µM, CCL64 TGFb inh 2.31µM and TGFb COP inh inconclusive.
Screening CCC1CN(Cc2ccc(COC)o2)Cc2cc(OC)ccc2O1 (configuration not stated) returned S2 tox inactive.
`CCN1CCCC1CNC(=O)c1cnn(-c2nccc(-c3ccc(C)o3)n2)c1C1CC1` (configuration not stated) gave S2 tox inactive.
`CCCCCCN1C[C@H](n2cc(-c3ccc(F)cc3)nn2)[C@@H](O)C[C@@H]1c1ccc(Cl)cc1` gave ATXN2 expr inh 31.6µM, HT1080-NT tox inconclusive, TGFb SMAD3 inh 7.08µM, HT1080 IDH1KD tx inconclusive, HepG2 tox-1 11.2µM, TGFb confirm 20.6µM, HepG2 tox-2 inconclusive, CCL64 TGFb inh 18.4µM and TGFb COP inh inconclusive.
`CCOC(=O)c1cccc2c1-c1ccccc1/C2=N/O` gave ATXN2 expr inh inactive, HT1080-NT tox inconclusive, TGFb SMAD3 inh inconclusive, HT1080 IDH1KD tx inconclusive, S2 tox inactive and HepG2 tox-1 inactive.
